# Measurements reported in PubChem BioAssay AID1259420 (Broad Institute, 2018).
# Where “and” joins values, the source holds several entries; their conditions need not be identical. Identical values can stand only once. Among all 1,000 compounds or so, about 250 (25%) were called active. Inconclusive results (about 31%) are left out. A selection follows. Results with a measured potency or affinity are listed apart. Unmarked numbers belong to inactive results. How the calls were made is not given here. Numbered stars: 1 amine (or outer) side, 2 acyl side, 3 side chain; on linkers, the order of the positions; unused ones are H or OH. Bridge positions count the residues as written; N and C are the ends. Square brackets hold non-standard residues; d marks the D form. Side chains are listed from the residue outwards. Peptide text beside a SMILES is read from it. * marks the point of attachment. ξ: configuration not given here. Ethylenediamine = C(CN[*:2])N[*:1]; Heptanoyl(6-Me) = CC(C)CCCCC(=O)*; Hyp = O=C(O)[C@@H]1C[C@@H](O)CN1; Phg = N[C@H](C(=O)O)c1ccccc1; CO = O=C([*:1])[*:2]; ξDab = NCCC(N)C(=O)O; ξT = CC(O)C(N)C(=O)O; Bn = c1ccc(C*)cc1
# Test: T. gondii intracellular growth, IFN-gamma absent, dose response, cell-based (AID 1259420);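 further: host cells were HeLa; final incubation lasted 72 hours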
# Conditions: Toxoplasma gondii growth in host cells, no IFN-gamma
compound,measurement,setting,value
O=C(C[C@H]1CC[C@H]2[C@@H](COC[C@H](O)CN2Cc2ccc(Oc3ccccc3)cc2)O1)N1CCN(c2ccccc2)CC1,max activity,at 19.5 µM unless noted,19.6%
CCCNC(=O)[C@H]1[C@H](CO)[C@H]2Cn3c(ccc(C4=CCCCC4)c3=O)[C@H]2N1Cc1ccccc1F,max activity,at 19.5 µM unless noted,26.7%
CCC(=O)N1CC(=O)N2[C@@H](CO)[C@H](c3ccc(C#CCC(C)C)cc3)[C@@H]2C1,max activity,at 19.5 µM unless noted,-4.73% [at 2.6 µM]
N#Cc1ccc(-c2ccc(C3[C@@H]4CN(S(=O)(=O)c5ccc(F)cc5)C[C@H]3N4)cc2)cc1 (stereo partly drawn),max activity,at 19.5 µM unless noted,31.5% and 12.6% and 34.4%
COc1cccc(-c2ccc(C3[C@@H]4CN(C(=O)C5CCCCC5)C[C@H]3N4)cc2)c1 (stereo partly drawn),max activity,at 19.5 µM unless noted,23.3%
COc1cc(CN2C[C@@H]3N[C@H](C2)C3c2ccc(-c3ccc(C#N)cc3)cc2)cc(OC)c1 (stereo partly drawn),max activity,at 19.5 µM unless noted,9.2% [at 10 µM]
Cn1cnc(S(=O)(=O)N2C[C@@H]3N[C@H](C2)C3c2ccc(-c3ccccc3F)cc2)c1 (stereo partly drawn),max activity,at 2.35 µM,9.35%
same,max activity,at 19.5 µM,18.7%
Cc1ccccc1-c1ccc(C2[C@@H]3CN(Cc4cncnc4)C[C@H]2N3)cc1 (stereo partly drawn),max activity,at 19.5 µM unless noted,-6.61% [at 10 µM]
COc1cccc(-c2ccc(C3[C@@H]4CN(Cc5ccccn5)C[C@H]3N4)cc2)c1 (stereo partly drawn),max activity,at 19.5 µM unless noted,36.5%
CS(=O)(=O)N1C[C@@H]2N[C@H](C1)[C@@H]2c1ccc(-c2ccccc2)cc1,max activity,at 19.5 µM unless noted,14.6% [at 2.6 µM]
N#Cc1ccc(-c2ccc(C3[C@@H]4CN(C(=O)C5CCCCC5)C[C@H]3N4)cc2)cc1 (stereo partly drawn),max activity,at 19.5 µM unless noted,18.4%
O=C1CC2C(CCN2Cc2ccc(F)cc2)N1CCN1CCOCC1 (stereo not drawn),max activity,at 19.5 µM unless noted,-8.01% [at 5 µM]
O=C(Cc1ccccn1)N1CC(=O)N2[C@H](C1)[C@@H](c1ccc(C#CCC3CCCC3)cc1)[C@@H]2CO,max activity,at 19.5 µM unless noted,30% [at 21 µM]
COC[C@H](N)C(=O)N1CCC(Cc2nnc(SC)n2C)CC1,max activity,at 19.5 µM unless noted,7.97% [at 0.16 µM]
CCCNC(=O)[C@@H]1[C@@H](CO)[C@@H]2Cn3c(ccc(/C=C/c4ccccc4)c3=O)[C@@H]2N1CC1CC1,max activity,at 19.5 µM unless noted,-5.81% [at 10 µM]
C/C=C/c1ccc(C2[C@@H]3CN(S(=O)(=O)c4cccc(OC)c4)C[C@H]2N3)cc1 (stereo partly drawn),max activity,at 19.5 µM unless noted,-10.6% [at 0.16 µM]
Cc1cccc(-c2ccc(C3[C@@H]4CN(C(=O)Nc5ccc(F)cc5)C[C@H]3N4)cc2)c1 (stereo partly drawn),max activity,at 19.5 µM unless noted,30.6% [at 10 µM]
CCCNC(=O)N1C[C@@H]2N[C@H](C1)C2c1ccc(-c2cccc(F)c2)cc1 (stereo partly drawn),max activity,at 19.5 µM unless noted,16.2% [at 21 µM]
O=S(=O)(c1ccc(F)cc1)N1C[C@@H]2N[C@H](C1)C2c1ccc(/C=C/c2ccccc2)cc1 (stereo partly drawn),max activity,at 19.5 µM unless noted,27.1%
COCC#Cc1ccc([C@@H]2[C@H]3CN(C(=O)NC4CCCC4)CCCCN3[C@H]2CO)cc1,max activity,at 19.5 µM unless noted,30.5%
CC(C)CC#Cc1ccc([C@@H]2[C@@H](CO)N3CCCCN(C(=O)Nc4ccccc4)C[C@@H]23)cc1,max activity,at 19.5 µM unless noted,7.18% [at 2.6 µM]
O=C(Nc1cccc(F)c1)N1CCCCN2[C@H](CO)[C@@H](c3ccc(C#Cc4cccnc4)cc3)[C@@H]2C1,max activity,at 19.5 µM unless noted,5.46% [at 5 µM]
O=C(c1cccc(F)c1)N1CCCCN2[C@H](C1)[C@@H](c1ccc(C#CC3(O)CCCC3)cc1)[C@@H]2CO,max activity,at 19.5 µM unless noted,13.2%
O=C(NC1CCCC1)N1CCCCN2[C@H](CO)[C@@H](c3ccc(-c4cccnc4)cc3)[C@H]2C1,max activity,at 19.5 µM unless noted,9.08% [at 0.038 µM]
O=C(NC1CCCC1)N1CCCCN2[C@@H](CO)[C@H](c3ccc(-c4cccnc4)cc3)[C@@H]2C1,max activity,at 19.5 µM unless noted,11.1% [at 2.6 µM]
O=C(Nc1cccc(F)c1)N1CCCCN2[C@H](C1)[C@@H](c1ccc(C#Cc3cccnc3)cc1)[C@@H]2CO,max activity,at 0.3 µM,-7.31%
same,max activity,at 19.5 µM,-13.4%
O=C(c1cccc(F)c1)N1CCCCN2[C@H](C1)[C@H](c1ccc(C#CC3(O)CCCC3)cc1)[C@@H]2CO,max activity,at 10 µM,-12.3%
same,max activity,at 21 µM,-8.26%
CNc1ncc(CN(C)C(=O)c2csc(C)n2)cn1,max activity,at 19.5 µM unless noted,-6.03% [at 5 µM]
Cc1cnc(N2C[C@@H](c3ccccc3)[C@@]3(CCNC3=O)C2)nc1,max activity,at 19.5 µM unless noted,67.2%
CC1(C)C2CCC1(CS(=O)(=O)O)C(=O)/C2=C\c1ccc(/C=C2/C(=O)C3(CS(=O)(=O)O)CCC2C3(C)C)cc1,max activity,at 19.5 µM unless noted,5.44%
Fc1ccccc1-c1ccc(C2[C@H]3CNC[C@@H]2N3CC2CC2)cc1 (stereo partly drawn),max activity,at 19.5 µM unless noted,11.6%
CC(=O)O[C@H]1C[C@@H](OC(C)=O)C(C)(C)C2C[C@@H](OC(C)=O)[C@@]3(C)C4=CC(=O)O[C@@H](c5ccoc5)[C@]4(C)CCC3[C@]21C (stereo partly drawn),max activity,at 19.5 µM unless noted,-6.69% [at 0.16 µM]
O=C(C[C@@H]1CC[C@@H]2[C@H](COC[C@H](O)CN2C(=O)c2cc(Cl)cc(Cl)c2)O1)N1CCc2ccccc2C1,max activity,at 19.5 µM unless noted,9.95%
C/C=C/c1ccc(C2[C@@H]3CN(Cc4cccc(OC)c4)C[C@H]2N3)cc1 (stereo partly drawn),max activity,at 19.5 µM unless noted,25.8% [at 1.2 µM]
O=C(Nc1cccc(F)c1)N1CCCCN2[C@H](C1)[C@H](c1ccc(C#Cc3cccnc3)cc1)[C@@H]2CO,max activity,at 19.5 µM unless noted,-11.5% [at 21 µM]
O=C(Nc1cccc(F)c1)N1CCCCN2[C@@H](CO)[C@@H](c3ccc(C#Cc4cccnc4)cc3)[C@@H]2C1,max activity,at 19.5 µM unless noted,16.4% [at 0.6 µM]
CC(C)CCN1Cc2c(C(=O)Nc3cccc(F)c3)ncn2-c2ccccc2S1(=O)=O,max activity,at 19.5 µM unless noted,27% [at 10 µM]
COc1ccccc1NC(=O)N1CC(=O)N2[C@H](C1)[C@@H](c1ccc(C#CC(C)C)cc1)[C@@H]2CO,max activity,at 19.5 µM unless noted,-5.1% [at 5 µM]
O=C(c1ccc2c(c1)OCO2)N1CC[C@@H]2[C@H](CO)Nc3ccc(C#Cc4ccccc4)cc3[C@@H]21,max activity,at 19.5 µM unless noted,15.9%
N#Cc1ccc(-c2ccc([C@@H]3[C@H]4CNC[C@@H]3N4Cc3ccc4c(c3)OCO4)cc2)cc1,max activity,at 19.5 µM unless noted,27.3% [at 10 µM]
OC[C@@H]1Nc2ccc(C#Cc3ccc(F)cc3)cc2[C@@H]2[C@H]1CCN2Cc1ccc2c(c1)OCO2,max activity,at 19.5 µM unless noted,6.67% [at 1.2 µM]
COCCO[C@H]1CCN(Cc2c(C)noc2C)[C@H]1Cc1ccccc1,max activity,at 19.5 µM unless noted,-15.1% [at 10 µM]
NCCCC[C@@H]1NC(=O)[C@@H](Cc2c[nH]c3ccccc23)NC(=O)[C@H](c2ccccc2)NC(=O)[C@@H]2C[C@@H](OC(=O)NCCN)CN2C(=O)[C@H](Cc2ccccc2)NC(=O)[C@H](Cc2ccc(OCc3ccccc3)cc2)NC1=O (cyclo([Hyp]([CO-Ethylenediamine])[Phg][dW]KY(Bn)F)),max activity,at 19.5 µM unless noted,-6.82% [at 1.2 µM]
CCCCC[C@H](CC(=O)NO)C(=O)N[C@H](C(=O)N1CCC[C@H]1CO)C(C)C,max activity,at 19.5 µM unless noted,-4.64% [at 1.2 µM]
O=C(C[C@H]1CC[C@H]2[C@@H](COC[C@@H](O)CN2Cc2ccc(Oc3ccccc3)cc2)O1)N1CCN(c2ccccc2)CC1,max activity,at 19.5 µM unless noted,-8.77% [at 10 µM]
Nc1c(-c2nnc(-c3ccccc3)o2)sc2nc(-c3ccccc3)cc(-c3ccccc3)c12,max activity,at 19.5 µM unless noted,-6.07% [at 0.6 µM]
CCN(CC)CCOC(=O)C(c1ccccc1)C1CCCCC1 (stereo not drawn),max activity,at 19.5 µM unless noted,16.1% [at 10 µM]
COc1ccc(Cc2nnc(NC(=O)CC(C)C)s2)cc1,max activity,at 19.5 µM unless noted,16.7% [at 10 µM]
COCC12CCCOC1CCN(S(=O)(=O)c1cn(C)cn1)C2 (stereo not drawn),max activity,at 19.5 µM unless noted,-11.3% [at 2.6 µM]
CC(C)C#Cc1ccc([C@@H]2[C@@H](CO)N3C(=O)CN(S(=O)(=O)c4ccccc4)C[C@H]23)cc1,max activity,at 19.5 µM unless noted,8.39%
Cc1ccc(S(=O)(=O)N2CC[C@@H]3[C@H](CO)Nc4ccc(-c5cccc(C(=O)N(C)C)c5)cc4[C@@H]32)cc1,max activity,at 19.5 µM unless noted,15.5%
O=C(C[C@H]1CC[C@@H]2[C@H](COC[C@H](O)CN2C(=O)c2cc(Cl)cc(Cl)c2)O1)N1CCc2ccccc2C1,max activity,at 19.5 µM unless noted,6.12% [at 2.6 µM]
c1ccc(-c2ccc([C@H]3[C@H]4CNC[C@@H]3N4Cc3cc(-c4ccccc4)on3)cc2)cc1,max activity,at 19.5 µM unless noted,21.8% [at 21 µM]
COc1ccc(S(=O)(=O)N(C)C[C@H]2Oc3c(NC(=O)c4nc5ccccc5s4)cccc3C(=O)N([C@@H](C)CO)C[C@H]2C)cc1,max activity,at 19.5 µM unless noted,5.87% [at 5 µM]
Cc1ccc(S(=O)(=O)Nc2ccc3c(c2)C(=O)N([C@@H](C)CO)C[C@H](C)[C@H](CN(C)Cc2ccc(C(F)(F)F)cc2)O3)cc1,max activity,at 19.5 µM unless noted,18.3%
OC[C@@H]1[C@@H](c2ccc(-c3cccc(F)c3)cc2)[C@@H]2CN(Cc3cncnc3)CCCCN12,max activity,at 1.2 µM,-7.4%
same,max activity,at 19.5 µM,16.1%
Cc1ccc(CN2CC[C@H]3CO[C@@H](CNC(=O)C4CC4)[C@@H]3C2)cc1,max activity,at 19.5 µM unless noted,-26.4% [at 10 µM]
CC(C)CCCCC(=O)NC(CCN)C(=O)NC(C(=O)NC(CCN)C(=O)NC1CCNC(=O)C(C(C)O)NC(=O)C(CCN)NC(=O)C(CCN)NC(=O)[C@H](CC(C)C)NC(=O)[C@@H](CC(C)C)NC(=O)C(CCN)NC1=O)C(C)O (stereo partly drawn) ({Heptanoyl(6-Me)}-[ξDab][ξT][ξDab][ξDab][ξDab][dL]L[ξDab][ξDab][ξT]; lactam 4-C),max activity,at 19.5 µM unless noted,-5.41% [at 2.6 µM]
O=C(C1CCCCC1)N1[C@@H](CO)[C@@H]2c3ccccc3N(S(=O)(=O)c3ccccc3)C[C@@H]21,max activity,at 19.5 µM unless noted,7.57%
